In PubChem BioAssay AID504727 (Broad Institute, 2011):
Active and inactive are the calls of the source.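 Rule for the calls: active = fitted half-maximal concentration AC50 at or below ten times the highest valid tested dose, with signal falling as DNA is displaced (actives reach about 34 µM in these data); inconclusive = flat fit at moderate signal loss, or poor fit quality; inactive = the rest, including signal rising instead of falling.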

Test: acridine orange-DNA binding displacement – biochemical, fluorescence polarization, cherry-picked samples, set 2, artefact control for KSHV LANA DNA-binding inhibitor project, dose response (AID 504727);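 for activity change, negative = DNA displacement: 0% = median of neutral control wells and -100% = mitoxantrone positive control wells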
Settings: series mostly up to 35 µM; activity change, negative = DNA displacement: at the top concentration

Row | SMILES | activity change, negative = DNA displacement | AC50
1 | CC(C)CC(=O)Nc1ccc(S(=O)(=O)N2CC3CC(C2)c2cccc(=O)n2C3)cc1 (centres undefined) | -1.57% (inactive) | –
2 | CC(OC(=O)c1cn(C)c2ccccc12)C(=O)N1CCCC1 (centres undefined) | 6.83% (inactive) | –
3 | O=[N+]([O-])c1ccc(N2CCCCCC2)c2nonc12 | – | 13.7 µM (active)
4 | O=c1[nH]c(=O)n(C2CCCCC2)c(O)c1C=Nc1ccc(N2CCOCC2)cc1 | 2.56% (inactive) | –
5 | CCN(CC)C(=O)c1ccc2c(c1)C1C=CCC1C(C(=O)O)N2 (centres undefined) | 6.31% (inactive) | –
6 | CCOC(=O)c1c(/N=C/c2c(O)n(-c3cccc(C)c3)c(=O)[nH]c2=O)sc2c1CCCC2 | 4.56% (inactive) | –
7 | COc1ccc(OC)c(N2C(=O)NC(=O)/C(=C\c3ccc([N+](=O)[O-])s3)C2=O)c1 | 4.68% (inactive) | –
8 | COC(=O)C1=C(c2ccc(OC(F)(F)F)cc2)C[C@@H]2CC[C@H]1N2C(=O)NC1CCCCC1 | 6.88% (inactive) | –
9 | Cc1cc(/C=C2\C(=O)NC(=O)N(Cc3ccccc3)C2=O)c(C)n1-c1ccc(Cl)c(C(=O)O)c1 | 4.37% (inactive) | –
10 | Cc1cc(OCC(=O)OC(C)(C)C)c2c3c(c(=O)oc2c1)CCC3 | 2.45% (inactive) | –
11 | Nc1ccc2nonc2c1[N+](=O)[O-] | – | 8.02 µM (active)
12 | CN1CCN(c2ccc([N+](=O)[O-])c3no[n+]([O-])c23)CC1 | – | 29.2 µM (active)
13 | CN(C)C1C(=O)C(C(N)=O)=C(O)C2(O)C(=O)C3=C(O)c4c(O)cccc4C(C)(O)C3C(O)C12 (centres undefined) | 1.49% (inactive) | –
14 | CCn1c(O)c(N=Nc2cccc(S(=O)(=O)N3CCOCC3)c2)c(=O)n(CC)c1=S | -0.935% (inactive) | –
15 | CCCCc1ccc(C(=O)O)nc1 | 2.8% (inactive) | –
16 | Nc1ccc2ccc3cccc[n+]3c2c1 | – | 1.87 µM (active)
17 | Cc1cc(=O)oc2cc(OCC(=O)N3CCN(Cc4ccc5c(c4)OCO5)CC3)ccc12 | -0.682% (inactive) | –
18 | O=c1c2ccccc2nc(/C=C\c2ccccc2[N+](=O)[O-])n1-c1ccccc1O | 5.85% (inactive) | –
19 | CCOC(=O)C1CCCN(c2ccc([N+](=O)[O-])c3nonc23)C1 (centres undefined) | – | 3.67 µM (active)
20 | N/C(=N\N=C/c1ccc(-c2ccc(O)c(C(=O)O)c2)o1)N[N+](=O)[O-] | 2.31% (inactive) | –
21 | CC1=NCCc2c1[nH]c1cc(O)ccc21 | – | 3.74 µM (active)
22 | O=C(O)c1cccc2c1NC(C(=O)O)C1CC(Sc3ccccc3[N+](=O)[O-])C(Cl)C21 (centres undefined) | 5.91% (inactive) | –
23 | COCCNC(=O)Cn1cc(/C=C2\C(=O)NC(=O)N(c3cccc(C)c3C)C2=O)c2ccccc21 | – | 20.4 µM (active)
24 | CC(Cc1ccccc1)NC(=O)NC(C)Cc1ccccc1 (centres undefined) | -2.07% (inactive) | –
